Compound activity deposited in PubChem by National Center for Advancing Translational Sciences (NCATS).
In the library only some 6.9% were active in any assay of this set; here they are far more common.
VDR inhibitor = vitamin D3 receptor (human) inhibition. P11473. Potency, µM, without a hit: max response, negative = inhibition, most hits filed as inhibitors. hit rate 0.93% among 400,000. VDR-SRC2-3 peptide fluorescence polarization, 2 h; note: % is set by controls: 0 for no effect and ±100 for the full control effect
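Measured by FP: displacement of SRC2-3 coactivator peptide from VDR by library compounds, following a two-hour ambient incubation.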
BAZ2B block = blocks human BAZ2B | Q9UIF8 | AlphaScreen BAZ2B-H3K14Ac peptide displacement | Potency, µM (highest dose often 114 µM), for the others: at the top dose activity change, negative = inhibition, usual class: inhibitors | hit rate 4.4% among 360,000 | AID 504333; note: % is set by controls: 0 for no effect and ±100 for the full control effect; nearly all actives have a fitted effect of over 60% in size
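AlphaScreen luminescence quantifies BAZ2B engagement of H3K14Ac peptide; the protein and biotinylated peptide are both at 50 nM final, buffer PBS pH 7.4 with 0.01% Tween-20, all steps at room temperature.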
PLK1 PBD inh = PLK1 (human) polo-box domain binding inhibition; Potency, µM, without a hit: max response, negative = inhibition, hits mostly inhibitors; hit rate 2.8% among 360,000; P53350; Plk1 PBD binding of FITC phosphopeptide, fluorescence polarization; note: series mostly up to about 57 µM; % is set by controls: 0 for no effect and ±100 for the full control effect; nearly all actives have a fitted effect of over 65% in size
Target sequence (P53350 whole entry, looked up, the tested form may be a part): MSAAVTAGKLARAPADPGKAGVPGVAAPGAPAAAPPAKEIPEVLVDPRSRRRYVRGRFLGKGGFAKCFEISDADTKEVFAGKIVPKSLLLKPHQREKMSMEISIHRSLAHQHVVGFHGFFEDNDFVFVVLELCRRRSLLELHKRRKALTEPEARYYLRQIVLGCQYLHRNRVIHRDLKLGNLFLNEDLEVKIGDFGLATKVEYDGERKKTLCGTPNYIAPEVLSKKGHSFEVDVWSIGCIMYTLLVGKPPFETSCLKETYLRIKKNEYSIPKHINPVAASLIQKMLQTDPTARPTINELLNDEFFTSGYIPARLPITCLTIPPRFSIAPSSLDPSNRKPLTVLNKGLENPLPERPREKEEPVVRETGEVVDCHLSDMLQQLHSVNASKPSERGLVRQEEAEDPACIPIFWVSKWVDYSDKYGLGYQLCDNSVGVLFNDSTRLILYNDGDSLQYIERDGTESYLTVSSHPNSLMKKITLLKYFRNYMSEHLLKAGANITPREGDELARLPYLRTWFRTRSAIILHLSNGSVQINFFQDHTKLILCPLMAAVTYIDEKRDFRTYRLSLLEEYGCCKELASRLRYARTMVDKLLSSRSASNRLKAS
JMJD2A Tudor = inhibitors of human JMJD2A Tudor domain; O75164; AlphaScreen JMJD2A-Tudor / H3K4me3 peptide binding; Potency, µM (series often up to 114 µM), for inactives: at the highest dose activity change, negative = inhibition, hits mostly inhibitors; hit rate 4.4% among 390,000; note: % is set by controls: 0 for no effect and ±100 for the full control effect; nearly all actives have a fitted effect of over 50% in size
L3MBTL1 inh = L3MBTL1 (human) inhibition | Q9Y468 | AlphaScreen L3MBTL1–H3K9me1 peptide binding | Potency, µM (series often up to 57.1 µM), for inactives: at the highest dose activity, negative = inhibition, actives largely listed as inhibitors | hit rate 0.66% among 230,000 | AID 485360; note: % is set by controls: 0 for no effect and ±100 for the full control effect; nearly all actives have a fitted effect of over 60% in size
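L3MBTL1 (50 nM) pre-complexed 30 min with biotinylated H3(1-15)K9me1 peptide (75 nM), then compounds added for 30 min at room temperature; AlphaScreen streptavidin donor/nickel chelate acceptor beads (10 ug/mL final) read after 30 min dark incubation.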
HP1b binding inh = blocks HP1-beta chromodomain binding to methylated histone tails. Potency, µM (titrated, usually from 114 µM), inactives show top-dose activity change, negative = inhibition, actives largely listed as inhibitors. AID 540317. hit rate 0.56% among 390,000. AlphaScreen HP1-beta / biotin-H3K9me3 peptide binding; note: nearly all actives have a fitted effect of over 70% in size
Target sequence (P83916 whole entry, looked up): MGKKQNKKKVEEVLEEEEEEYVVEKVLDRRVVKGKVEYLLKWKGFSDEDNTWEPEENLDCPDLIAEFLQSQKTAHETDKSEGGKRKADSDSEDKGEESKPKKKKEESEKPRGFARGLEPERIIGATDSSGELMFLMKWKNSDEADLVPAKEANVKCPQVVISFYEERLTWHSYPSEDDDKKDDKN
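Compound inhibition of the preformed complex between 50 nM HP1-beta and 50 nM biotinylated H3K9me3 peptide was read by AlphaScreen. Buffer was PBS pH 7.4 with 0.01% Tween-20. Incubations ran 30 min at room temperature, with 10 ug/mL donor/acceptor beads.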
Active calls of the source: *; ? = inconclusive; . = no result shown; [ ] = another dose, or the depositor's remark. Calls come from the whole dose curve; as a rule, active = well fitted curve in the direction sought with a large enough effect; inconclusive = small, poorly fitted or top-dose-only effect, or another doubt; inactive = no such curve, though single readings can be large; an effect the other way counts as inactive or inconclusive. Potency is the fitted concentration of half-maximal effect.

SMILES | VDR inhibitor | BAZ2B block | PLK1 PBD inh | JMJD2A Tudor | L3MBTL1 inh | HP1b binding inh
CC1=C(C(=O)N(C(C)C)C(C)C)CC(CC(=O)NCc2cccc3ccccc23)C(=O)N1CCC1=CCCCC1 (centres undefined) | . | . | 3.5% | . | . | .
O=C(CSc1ccc([N+](=O)[O-])cc1)NNC(=O)c1ccccc1F | -11.1% | -16.6% | 9.47µM* | -23.3% | . | 5.5%
COc1ccc(CCNC(=O)C2CCN(C(=O)c3ccc(Br)cc3)CC2)cc1 | ? | -14.2% | 26.7µM* | ? | 0.8%[2.29 µM] | -3.4%
Cc1cccc2c(=O)cc(CSc3ccccc3NC(=O)c3cccc(Br)c3)[nH]c12 | 18.5% | 1.8% | . | -14.9% | . | 14.9%[57 µM]
CC(C)NC(=O)N(C)C[C@H]1Oc2ccc(NC(=O)Nc3ccccc3)cc2C(=O)N([C@@H](C)CO)C[C@@H]1C | 5.8% | . | -7.8% | 0.0% | 3.0% | 57.8%
Cc1ccccc1N(C(=O)CNC(=O)c1ccco1)C(C(=O)NC1CCCC1)c1ccncc1 (centres undefined) | -10.4% | -2.8% | -17.3% | -3.6% | . | 0.6%
CC(C)c1ccc(C2N=C(N)Nc3nc4ccccc4n32)cc1 (centres undefined) | 4.5% | -28.4% | . | -10.7% | . | 51.0%
O=C(NNc1ncc(C(F)(F)F)cc1Cl)c1ccc(Cl)c(Cl)c1 | -3.5% | 1.6% | 10.4% | -15.9% | 4.1% | 40.0%
CN1C(=O)NC(c2ccc(O)cc2)C2=C1CN(c1ccc(O)cc1)C2=O (centres undefined) | -4.2% | -15.5% | 0.3% | -23.6% | 3.1% | -12.2%
COC(=O)c1ccccc1NC(=O)c1cnc2c(-c3cccc(C)c3)c(C)nn2c1C | 11.8% | -3.3% | . | -6.3% | . | 67.6%
O=C(Nc1ccc(S(=O)(=O)N2CCOCC2)cc1)C1CCN(S(=O)(=O)c2ccccc2)CC1 | -6.2% | 6.8% | -5.2% | -12.3% | -1.7% | 30.8%
Cc1ccc(C(=O)NC(=S)/C=C2\N(C)c3ccccc3C2(C)C)cc1 | 6.1% | 12.6µM* | ? | 22.4µM* | ? | 12.6µM*
CC1CCCC2(C1)NC(=S)N(c1ccccc1)N2 (centres undefined) | ? | -3.6% | -5.0% | 79.4µM* | 15.0% | 50.8%
CC(=O)Nc1ccc2nc(CN3CCN(CC=C(C)C)C(CCO)C3)ccc2c1 (centres undefined) | 1.2% | -28.9% | -15.4% | -2.0% | 3.8% | 26.5%
CC(C)(C)C(C(=O)n1cccc1C#N)c1ccccc1 (centres undefined) | -4.7% | 17.4% | ? | 12.9% | 14.6% | 99.9%
CC(=O)OC1CC[C@]2(C)C(CC(OC(C)=O)[C@@]3(C)C4=CC(=O)OC(c5ccoc5)[C@]4(C)CCC23)C1(C)C (some centres undefined) | 25.1µM* | . | . | . | . | .
COc1ccc(/C(C)=N/NC(=O)c2cccc(S(=O)(=O)N3CCCC3)c2)c(O)c1 | -7.2% | 2.82µM* | -9.3% | ? | 6.31µM* | -3.4%
CCOc1ccc(C(=O)Nc2ccc(S(=O)(=O)N3CCOCC3)cc2)cc1OCC | -1.1% | -1.7% | -0.8% | -19.7% | 23.9% | 15.0%
CCOc1ccccc1C(=O)NCc1ccc2c(c1)CCN2C(C)=O | 8.4% | -1.3% | . | -13.3% | . | 30.0%
CCOC(=O)C(C(=O)OCC)C(=O)c1cccc2ccc3ccccc3c12 | . | . | -8.3% | . | . | .
Cc1c(CCOC(=O)c2cc([N+](=O)[O-])cc([N+](=O)[O-])c2)sc[n+]1CC(=O)c1ccc(Br)cc1 | -5.0% | 50.1µM* | -16.5% | ? | ? | -34.2%
Cc1cccc(C)c1OCC(=O)Nc1c(C(=O)c2ccccc2)oc2ccccc12 | ? | 24.2% | . | 36.8% | . | 62.9%
CC(=O)N1CCn2c3c(c4cc(C)ccc42)CCCC31 (centres undefined) | -11.0% | 35.5µM* | -4.0% | -32.6% | -17.6% | -18.6%
O=S(=O)(c1ccc(N2CCC(c3ccc(Cl)cc3)=N2)cc1)N(CCO)CCO | 3.3% | 37.0% | 29.9µM* | 30.2% | . | 47.3%
CCC1CCc2c(sc(NC(=O)C3c4ccccc4Oc4ccccc43)c2C#N)C1 (centres undefined) | -15.7% | 1.0%[57.1 µM] | . | -18.6% | . | 11.1%
SMILES | VDR inhibitor | BAZ2B block | PLK1 PBD inh | JMJD2A Tudor | L3MBTL1 inh | HP1b binding inh
COCCN(Cc1cc2cc(C)c(C)cc2nc1Cl)C(=O)Nc1ccccc1 | 13.3% | 53.0% | -10.7% | -19.5% | 6.2% | 3.3%
COc1ccc(C)cc1NC(=O)c1nnn(Cc2cccc(F)c2)c1N | 5.4% | 8.7% | 37.7µM* | -14.8% | -5.8% | 42.2%
Cn1c(CNS(=O)(=O)c2ccc(Br)cc2)n[nH]c1=S | 7.1% | 4.8% | -7.5% | 7.94µM* | 6.6% | 12.0%
Cc1cc(C(=O)OCC(=O)NC(C)C)c2ccccc2n1 | ? | -19.8% | 11.9µM* | -27.2%[11.4 µM] | . | -7.8%
C/C(=N\NC(=O)c1ccc([N+](=O)[O-])cc1)c1cc2ccccc2oc1=O | -24.5% | 0.8% | 29.9µM* | -34.9% | -1.6% | 4.7%
O=C(O)c1ccc2c(c1)C(=O)N([C@H](Cc1ccc(-c3ccccc3)cc1)C(=O)O)C2=O | . | -6.6% | . | -9.0% | 0.3% | .
CCC(=O)N(CCC(c1ccccc1)c1ccco1)Cc1cccs1 (centres undefined) | ? | ? | -21.8% | 1.3% | 1.7% | 31.2%
COc1ccc(NC(=O)Nc2nnc(N(C)C3CCCCC3)s2)c(OC)c1 | -4.0% | 0.6% | . | -5.3% | . | 47.3%
CCOc1ccccc1C(=O)Nc1cc2c(cc1N1CCCC1)n(CC)c(=O)n2CC | -6.6% | 17.8µM* | -12.8% | 50.1µM* | . | -23.7%[57 µM]
CCn1c2ccccc2c2cc(CN3CCN(Cc4cc(OC)ccc4O)CC3)ccc21 | ? | 20µM* | -7.4% | 1µM* | -28.4% | ?
Cc1[nH]n(-c2ccccc2)c(=O)c1N=Nc1ccc(C(=O)O)cc1 | -15.6% | -37.9% | -5.3% | ? | . | 3.8%
CN(C)c1ccc(N/C=C/C(=O)C(C)(C)C)cc1 | 15.8µM* | 39.8µM* | -2.9% | 50.1µM* | . | -53.7%
N#CC(=Cc1ccc(-c2ccccc2)cc1)C(=O)c1ccccc1 | . | . | 1.5µM* | . | . | .
Cc1ccc(NC(=O)C2CCCN2S(=O)(=O)c2ccc(-c3ccc(=O)[nH]n3)s2)c(C)c1 (centres undefined) | 1.1% | -18.9% | -12.1% | -18.9% | . | 11.2%
COc1ccccc1CCc1nnc(CCC(=O)NC(C)Cc2cccc(C)n2)o1 (centres undefined) | -26.4% | -10.9% | 23.8µM* | -11.8%[11.4 µM] | 3.0% | 5.4%
Cc1cc(O)c(C(C)C)cc1NC(=O)Nc1cc(Cl)ccc1Cl | 2.7% | . | 5.0% | 44.7µM* | . | ?
COc1cccc(/C=N/NC(=O)CCc2n[nH]c(=O)[nH]c2=O)c1O | ? | 2.4% | -8.1% | -18.2% | 11.5% | 12.4%
Cc1nc2ccc(NC(=S)NCCCO)cc2nc1C | -5.4% | -9.5% | -25.7% | -34.7% | -7.6% | 79.4µM*
Cc1cc2c(s1)c1cnn(Cc3ccc(Br)cc3F)c(=O)c1n2C | . | . | . | -21.9% | . | .
Cc1ccnc2nc(C(=O)Nc3nc4ccccc4s3)nn12 | -26.2% | -0.2% | -12.3% | 15.8µM* | -0.8% | 14.6%
COc1ccc(NC(=O)c2ccccc2[N+](=O)[O-])cc1 | -6.5% | 3.3% | 4.6% | -7.9% | 4.3% | 30.2%
